This is an account of results in PubChem BioAssay (NCI).

Compounds without any hit were thinned out: in the full panel of roughly 83,000, 20% have a hit.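 Note: values are percent growth. 100 is the growth of untreated cells, values between 100 and 0 indicate rising inhibition; between -100 and 0 indicates cell death.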 Unmarked numbers belong to inactive results. The source made the active and inactive calls. Rule for the calls: active = growth percent below 10; inactive = the rest.

The assay has as its system MDA-MB-468 breast. Kind of assay: NCI-60 one-dose screen, 48 h (100 = growth as untreated, 0 = no growth, -100 = all killed). As to conditions: 10 µM unless noted.

As for `Cc1ccc(C(=O)N2C/C(=C/c3ccccc3)C(=O)/C(=C/c3ccccc3)C2)cc1`, the growth is 18.1%. For the compound `CC12CC(C#N)CCC1O2` (stereo not drawn), the growth was 111%. As for `C=C1C(=O)O[C@H]2[C@H]1CC/C(CNC(=O)CCc1ccc(OC)cc1)=C\CC[C@@]1(C)O[C@@H]21`, the figure is 32.1%; as for `CCN(CC)CCCC(C)Nc1ccnc2cc(Cl)c(SCc3ccccc3)cc12` (stereo not drawn), -88.5% (active); as for `COc1ccc([C@H]2[C@H](O)C(=O)N2c2cc(OC)c(OC)c(OC)c2)cc1F`, 26.4%. The same measure for `COc1ccc(-c2[nH]c(=S)n(C(CC3(C)NCC(=O)N3n3c(-c4ccccc4)cc(C)nc3=S)c3ccc(OC)cc3)c(=O)c2Br)cc1` (stereo not drawn): -14.9% (active).

As to `CCCCOC(=O)C1OC(Oc2ccc3c(C)cc(=O)oc3c2)[C@@H](OC(C)=O)C(OC(C)=O)C1OC(C)=O` (stereo partly drawn), the growth is 101%. The same measure for `COc1ccc(CSc2nc3cc(OC)c(OC)cc3c(=O)n2-c2ccc(Cl)cc2)cc1`: 103%; for `N#Cc1c2ccccc2nc2ccccc12`: 84.5%; for `O=C1Nc2ccc(F)cc2/C1=C\c1nc(-c2ccccc2F)n2ccccc12`: 69.2%. As for `Cc1ccc(-c2cc3nc(-c4ccccc4)nc(C(Cl)Cl)n3n2)cc1`, the figure is -61.4% (active); as for `O=C1/C(=C/c2ccc([N+](=O)[O-])cc2)CN(C(=O)CCN2CCC(=NO)CC2)C/C1=C\c1ccc([N+](=O)[O-])cc1`, -33.6% (active). For `c1cn2c(ccc3nc(-c4cn[nH]c4)c4c(c32)CCCC4)n1`, the growth was 42%.
